Test results: PubChem BioAssay AID1159580 (chemical genetic matrix, 2015)
Values joined by “and” are separate entries in the source; they are usually repeats but may differ in a detail not shown here. Equal entries are not always repeated. Hit rate of the full screen: of about 5,500 compounds, about 2,000 (36%) were called active. Inconclusive results (about 18%) are left out. No stated cut-off is given here; in the data, active means normalized growth mostly below about 0.91 (no sharp cut-off); inconclusive means no clear call, values can overlap the other calls; inactive means mostly above about 0.92. The list shows a part of the results.

Assay: chemical genetic growth profiling, strain panel (AID 1159580);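 further: tested at 20 µM; growth read once vehicle control cultures reached saturation at 30 °C; 1 = growth at the plate median or of vehicle wells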
Conditions: S. cerevisiae deletion strains, growth OD

Measured: normalized growth

CC(C)CCCC(C)C1CCC2C3=CC[C@H]4C[C@@H](O)CC[C@]4(C)C3CC[C@@]21C (some centres not stated)
inactive: locus YAL021C, strain ccr4, stronger effect = lower value 0.965 | locus YAL026C, strain drs2, stronger effect = lower value 0.965 | locus YAL030W, strain snc1, stronger effect = lower value 0.985 | locus YBL061C, strain skt5, stronger effect = lower value 0.991 | locus YBR009C, strain hhf1, stronger effect = lower value 1.02 | locus YBR021W, strain FUR4, stronger effect = lower value 1.02 | locus YBR023C, strain chs3, stronger effect = lower value 0.961 | locus YBR171W, strain sec66, stronger effect = lower value 0.968 | locus YBR229C, strain ROT2, stronger effect = lower value 1.02 | locus YBR231C, strain swc5, stronger effect = lower value 0.967 | locus YBR279W, strain paf1, stronger effect = lower value 0.991 | locus YCL011C, strain gbp2, stronger effect = lower value 0.974 | locus YCL016C, strain dcc1, stronger effect = lower value 0.979 | locus YCL029C, strain bik1, stronger effect = lower value 0.994 | locus YCL061C, strain MRC1, stronger effect = lower value 0.986 | locus YCL069W, strain vba3, stronger effect = lower value 0.989 | locus YCR088W, strain abp1, stronger effect = lower value 0.983 | locus YDL005C, strain med2, stronger effect = lower value 0.997 | locus YDL035C, strain GPR1, stronger effect = lower value 0.996 | locus YDL040C, strain nat1, stronger effect = lower value 0.965 | locus YDL074C, strain BRE1, stronger effect = lower value 0.965 | locus YDL101C, strain DUN1, stronger effect = lower value 1.02 | locus YDL185W, strain tfp1, stronger effect = lower value 1 | locus YDL192W, strain arf1, stronger effect = lower value 0.981 | locus YDR001C, strain nth1, stronger effect = lower value 0.985 | locus YDR069C, strain doa4, stronger effect = lower value 0.98 | locus YDR101C, strain arx1, stronger effect = lower value 0.988 | locus YDR150W, strain NUM1, stronger effect = lower value 1.04 | locus YDR159W, strain sac3, stronger effect = lower value 1.01 | locus YDR162C, strain NBP2, stronger effect = lower value 0.958 | locus YDR195W, strain ref2 1.03 | locus YDR297W, strain sur2, stronger effect = lower value 0.975 | locus YDR318W, strain mcm21, stronger effect = lower value 1.01 | locus YDR334W, strain swr1, stronger effect = lower value 0.948 | locus YDR335W, strain msn5, stronger effect = lower value 0.967 | locus YDR388W, stronger effect = lower value 0.994 | locus YDR392W, strain spt3, stronger effect = lower value 0.863 | locus YDR502C, strain sam2, stronger effect = lower value 0.977 | locus YEL003W, strain gim4, stronger effect = lower value 0.976 | locus YEL037C, strain rad23, stronger effect = lower value 0.975 | locus YEL061C, strain CIN8 (second series), stronger effect = lower value 0.978 | locus YEL061C, strain CIN8, stronger effect = lower value 1.01 | locus YER015W, strain faa2, stronger effect = lower value 0.985 | locus YER016W, strain bim1, stronger effect = lower value 0.998 | locus YER110C, stronger effect = lower value 0.985 | locus YER111C, strain swi4, stronger effect = lower value 0.977 | locus YER155C, strain BEM2 (second series), stronger effect = lower value 0.973 | locus YER155C, strain BEM2, stronger effect = lower value 1.01 | locus YER167W, strain BCK2, stronger effect = lower value 1.06 | locus YFR010W, strain ubp6, stronger effect = lower value 0.983 | locus YGL078C, strain dbp3, stronger effect = lower value 0.982 | locus YGL086W, strain mad1, stronger effect = lower value 0.996 | locus YGL167C, strain pmr1, stronger effect = lower value 0.98 | locus YGL173C, strain kem1, stronger effect = lower value 0.968 | locus YGL227W, strain vid30, stronger effect = lower value 0.991 | locus YGL240W, strain doc1, stronger effect = lower value 0.984 | locus YGL248W, strain PDE1, stronger effect = lower value 1.03 | locus YGR135W, strain pre9, stronger effect = lower value 0.982 | locus YGR252W, strain gcn5, stronger effect = lower value 0.944 | locus YHR013C, strain ard1, stronger effect = lower value 0.957 | locus YHR027C, strain rpn1, stronger effect = lower value 0.973 | locus YHR030C, strain SLT2, stronger effect = lower value 1.01 and 0.993 | locus YHR079C, strain IRE1 (second series), stronger effect = lower value 1 | locus YHR079C, strain IRE1, stronger effect = lower value 1.02 | locus YHR094C, strain hxt1, stronger effect = lower value 0.988 | locus YHR129C, strain ARP1, stronger effect = lower value 1.01 | locus YHR142W, strain chs7, stronger effect = lower value 0.886 | locus YHR200W, strain rpn10, stronger effect = lower value 1.01 | locus YIL066C, strain RNR3, stronger effect = lower value 1.03 | locus YIL073C, strain SPO22, stronger effect = lower value 1.05 | locus YIL125W, strain kgd1, stronger effect = lower value 0.999 | locus YIR030C, strain dcg1, stronger effect = lower value 0.994 | locus YJL092W, strain hpr5, stronger effect = lower value 0.976 | locus YJL095W, strain BCK1 (second series), stronger effect = lower value 0.991 | locus YJL095W, strain BCK1, stronger effect = lower value 0.946 and 1 | locus YJL115W, strain asf1, stronger effect = lower value 0.966 | locus YJL129C, strain trk1, stronger effect = lower value 0.905 | locus YJL134W, strain LCB3, stronger effect = lower value 0.989 | locus YJL154C, strain vps35, stronger effect = lower value 0.995 | locus YJL164C, strain tpk1, stronger effect = lower value 0.956 | locus YJL166W, strain qcr8, stronger effect = lower value 0.971 | locus YJL168C, strain set2, stronger effect = lower value 0.995 | locus YJL187C, strain SWE1 (second series), stronger effect = lower value 0.994 | locus YJL187C, strain SWE1, stronger effect = lower value 0.985 | locus YJR043C, strain POL32, stronger effect = lower value 1.05
active: locus YDR137W, strain rgp1, stronger effect = lower value 0.823 | locus YGL253W, strain hxk2, stronger effect = lower value 0.909
